Assay results published in PubChem BioAssay (NCATS).
Records with an inconclusive call do not appear. A call without a number means that no potency is given here. Activity calls are given as the source filed them. Calls come from the whole dose curve; as a rule, active = well fitted curve in the direction sought with a large enough effect; inconclusive = small, poorly fitted or top-dose-only effect, or another doubt; inactive = no such curve, though single readings can be large; an effect the other way counts as inactive or inconclusive.

How the values were obtained:
[1] = biological target: Aldehyde dehydrogenase, mitochondrial (Homo sapiens) (UniProt P05091); assay: qHTS for Inhibitors of the Aldehyde Dehydrogenase Family (ALDH2) Primary screen (AID 2061308); note: nearly all actives have a fitted effect of over 55% in size
[2] = biological target: Retinaldehyde dehydrogenase 3 (Homo sapiens) (UniProt P47895); assay: qHTS for Inhibitors of the Aldehyde Dehydrogenase Family (ALDH1A3) Primary screen (AID 2061315)

COCC(=O)NCCc1nc2ccccc2n1CCOc1ccc(C)cc1
Potency [1]: inactive
Potency [2]: inactive

O=S(=O)(Nc1nccs1)c1ccc(NCc2ccc(Br)cc2O)cc1
Potency [1]: inactive
Potency [2]: inactive

CC(=O)O[C@@](C)(C(=O)/C=C/C(C)(C)O)[C@H]1[C@H](O)C[C@@]2(C)[C@@H]3CC=C4[C@@H](C=C(O)C(=O)C4(C)C)[C@]3(C)C(=O)C[C@]12C
Potency [1]: inactive
Potency [2]: inactive

Cc1ccc(OCCn2c(CCNC(=O)c3cccc(C#N)c3)nc3ccccc32)cc1
Potency [1]: inactive
Potency [2]: inactive

Cc1cc(N[S+](=O)([O-])c2ccc(NC(=O)Cc3ccc4c(c3)CCO4)cc2)no1
Potency [1]: inactive
Potency [2]: inactive

COc1ccc(O)c(CNc2ccc(S(=O)(=O)Nc3nccs3)cc2)c1
Potency [1]: inactive
Potency [2]: inactive

Cc1ccccc1-c1csc2ncnc(Sc3nnnn3C)c12
Potency [1]: inactive
Potency [2]: inactive

Clc1ccccc1CSc1nc2ncc(Br)cc2[nH]1
Potency [1]: inactive
Potency [2]: inactive

Cc1ccc(CNc2nc(-c3ccccc3C(F)(F)F)nc3ccccc23)s1
Potency [1]: inactive
Potency [2]: inactive

O=S(=O)(Nc1nccs1)c1ccc(Nc2nc(-c3ccccc3)cs2)cc1
Potency [1]: inactive
Potency [2]: inactive

Cc1cc(NS(=O)(=O)c2ccc(NC(=O)CCc3ccc(Cl)c(Cl)c3)cc2)no1
Potency [1]: inactive
Potency [2]: inactive

O=C(NCCc1ccc(OCC(F)(F)F)c(OCC(F)(F)F)c1)c1cc2sccc2n1Cc1ccccc1
Potency [1]: inactive
Potency [2]: inactive

O=C(Nc1ccc(-c2nc3ccccc3[nH]2)cc1)Nc1ccc2c(c1)CCCO2
Potency [1]: inactive
Potency [2]: inactive

CCCCN(C)C(=O)Cn1nc(-c2cncnc2)ccc1=O
Potency [1]: inactive
Potency [2]: inactive

CC(C)c1ccc(NC(=O)c2cccs2)c(-c2nc3ccccc3[nH]c2=O)c1
Potency [1]: inactive
Potency [2]: inactive

O=C(c1ccc2c(c1)ncn2-c1cccc(C(F)(F)F)c1)N1CCCCC1
Potency [1]: inactive
Potency [2]: inactive

O=S(=O)(c1ccc2c(c1)OCCO2)N1CCN(S(=O)(=O)c2cccc(Cl)c2F)CC1
Potency [1]: inactive
Potency [2]: inactive

CC(=O)O[C@@H]1C(=O)O[C@@H]2[C@H]1OC(=O)[C@@H]2OC(C)=O
Potency [1]: inactive
Potency [2]: inactive

CC(C)COc1ccc(-c2csc(N3CCC(C(N)=O)CC3)n2)cc1
Potency [1]: inactive
Potency [2]: inactive

O=S(=O)(c1ccc2c(c1)OCCO2)N1CCN(S(=O)(=O)c2ccc3nc(Cl)c(Cl)nc3c2)CC1
Potency [1]: inactive
Potency [2]: inactive

CNc1nc(-c2cccc3ccccc23)ccc1C#N
Potency [1]: inactive
Potency [2]: inactive

O=C1CCc2cc(S(=O)(=O)Nc3cccc(Cl)c3)ccc2N1
Potency [1]: inactive
Potency [2]: inactive

CCc1cccc(CC)c1OCc1cc(C2Nc3ccccc3C(=O)N2Cc2ccco2)ccc1OC (stereo not drawn)
Potency [1]: inactive
Potency [2]: inactive

COc1ccc(S(=O)(=O)NC2CCN(C#N)CC2)cc1
Potency [1]: inactive
Potency [2]: inactive

CCn1c2cc(C)sc2c2cnn(Cc3ccccc3F)c(=O)c21
Potency [1]: inactive
Potency [2]: inactive

O=C(Nc1nc(-c2ccccc2)cs1)c1ccncc1NS(=O)(=O)c1cccnc1
Potency [1]: inactive
Potency [2]: inactive

Cc1nc(NCc2ccccc2)c2nc(-c3ccccc3)n(CCCN3CCCCC3C)c2n1 (stereo not drawn)
Potency [1]: inactive
Potency [2]: inactive

CCN(CC)CCn1c(-c2ccccc2)nc2c(N3CCOCC3)nc(C)nc21
Potency [1]: inactive
Potency [2]: inactive

COc1cccc(C2N=C(Nc3nc4ccccc4o3)NC3=C2C(=O)CCC3)c1 (stereo not drawn)
Potency [1]: inactive
Potency [2]: inactive

CCN(CC)CCCC(C)n1c(-c2ccccc2)nc2c(NCc3ccccc3)nc(C)nc21 (stereo not drawn)
Potency [1]: inactive
Potency [2]: inactive

COc1ccc(C2c3c(n(Cc4ccccc4)cnc3=N)Oc3ccc4ccccc4c32)cc1OC (stereo not drawn)
Potency [1]: inactive
Potency [2]: inactive

CCCCC1CCC(C(=O)Nc2ccc(S(=O)(=O)Nc3cc(C)on3)cc2)CC1 (stereo not drawn)
Potency [1]: inactive
Potency [2]: inactive

O=[N+]([O-])c1ccccc1-c1nc(NCc2ccc(-c3cccnc3)cc2)c2ccccc2n1
Potency [1]: inactive
Potency [2]: inactive

O=C(O)c1ccc2c(c1)C(=O)N([C@H](Cc1ccccc1)C(=O)O)C2=O
Potency [1]: inactive
Potency [2]: inactive

C/C=C(/C)C(=O)O[C@H]1C=C(CO)C(=O)[C@H](OC(=O)/C(C)=C/CO)[C@H]1C(C)C
Potency [1]: inactive
Potency [2]: inactive

COc1cccc(Nc2nn3c(=O)c4ccccc4nc3s2)c1
Potency [1]: inactive
Potency [2]: inactive

Cn1c2ccsc2c2ncn(Cc3ccccc3F)c(=O)c21
Potency [1]: inactive
Potency [2]: inactive

C=C1C(=O)OC2/C=C(\C)CC/C=C(\C(=O)O)CC/C=C(\C)CCC12 (stereo not drawn)
Potency [1]: inactive
Potency [2]: inactive

Cc1cc(C)nc(NC(=S)N2CCN(c3cc(Cl)cc(C(F)(F)F)c3)CC2)c1
Potency [1]: inactive
Potency [2]: inactive
